# High-throughput results deposited in PubChem by National Center for Advancing Translational Sciences (NCATS).
# Most compounds without a hit are left out; they make up all but 7.4% or so of the library.
# FLuc counter: firefly luciferase modulation, counter-screen for miR-21 project; P08659; purified FLuc, Km substrates, luminescence inhibition; Potency, µM (titrated, usually from 57.5 µM), without a hit: at the top dose activity change, negative = inhibition, usual class: inhibitors; hit rate 6.9% among 360,000; AID 588342;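 also: plate controls were vehicle for no effect and reference inhibitor for full effect; nearly all actives have a fitted effect of over 55% in size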
# Target sequence (P08659 whole entry, looked up): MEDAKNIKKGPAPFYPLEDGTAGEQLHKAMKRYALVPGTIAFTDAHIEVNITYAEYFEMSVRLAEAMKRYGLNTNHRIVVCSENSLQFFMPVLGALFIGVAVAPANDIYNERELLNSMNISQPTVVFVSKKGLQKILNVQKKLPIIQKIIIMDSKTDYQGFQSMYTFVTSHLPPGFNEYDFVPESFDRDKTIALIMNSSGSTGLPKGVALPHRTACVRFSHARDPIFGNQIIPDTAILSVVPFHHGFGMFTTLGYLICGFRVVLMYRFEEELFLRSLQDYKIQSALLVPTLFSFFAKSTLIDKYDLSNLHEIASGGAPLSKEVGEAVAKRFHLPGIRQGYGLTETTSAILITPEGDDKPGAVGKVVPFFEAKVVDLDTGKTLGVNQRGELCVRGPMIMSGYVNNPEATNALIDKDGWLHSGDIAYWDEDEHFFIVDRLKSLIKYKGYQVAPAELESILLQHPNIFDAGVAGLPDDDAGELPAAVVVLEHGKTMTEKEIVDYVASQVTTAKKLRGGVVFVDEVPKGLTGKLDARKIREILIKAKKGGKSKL
#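 Purified P. pyralis luciferase (10nM final) with 10uM D-luciferin and 10uM ATP (Km levels) in 50mM Tris acetate pH 7.5, 10mM Mg acetate, 0.01% Tween-20, 0.05% BSA; qHTS 6-point titration, ~60 µM downward; luminescence read.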
# SMN2 splice up: increases expression of the SMN2 splice variant | AID 1458 | hit rate 2.8% among 210,000 | HEK293 SMN2-luciferase splicing reporter, luminescence, 30-36 h | Potency, µM (series often up to 46.1 µM), for inactives: at the top dose activity change, positive = activation, usual class: activators; also: % of control where 0% means no effect; nearly all actives have a fitted effect of over 55% in size
#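 HEK293 cells carry an SMN2 minigene-luciferase reporter in which exon 7 inclusion puts luciferase in frame. Cells were seeded at 2000 cells/well, attached for 10-12 hours, then exposed to compounds for 30-36 hours at 37C before ONE-Glo luminescence.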
# Rab9 promoter act: activates the Rab9 promoter. Huh7 Rab9 promoter-luciferase reporter, luminescence, 24 h. Potency, µM (highest dose often 9.22 µM), without a hit: top-dose activation, negative = inhibition, actives largely listed as activators. hit rate 2.8% among 320,000. AID 485297; also: % of control where 0% means no effect; nearly all actives have a fitted effect of over 60% in size
#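 Huh7 cells stably carrying Rab9 promoter–luciferase reporter, plated 1500 cells/well, compound added after 2 h and incubated 24 h at 37 °C; luciferase luminescence then read after 10 min with detection reagent.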
# NPC1 prom act: activators of NPC1 promoter; hit rate 2.4% among 320,000; AID 485313; Huh7 NPC1 promoter luciferase reporter, 24 h; Potency, µM (titrated, usually from 9.22 µM), without a hit: top-dose activation, actives largely listed as activators; also: % of control where 0% means no effect; nearly all actives have a fitted effect of over 60% in size
#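 Luminescence read-out of NPC1 promoter-driven luciferase in stably transfected Huh7 cells; compounds delivered in DMSO and left 24 h at 37C, 5% CO2, qHTS titration format.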
# ELG1 genotox: inducers of genotoxicity in HEK293T ELG1-luciferase cells; HEK293T ELG1-luciferase reporter, luminescence, 16 h; Potency, µM (titrated, usually from 46 µM), for the others: at the highest dose activity change, positive = activation, most hits filed as activators; hit rate 1.3% among 330,000; also: % of control where 0% means no effect; nearly all actives have a fitted effect of over 60% in size
#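 Genotoxic stress is detected as increased luminescence from luciferase-tagged ELG1 in HEK293T cells, measured with ONE-Glo after a 16 hr treatment at 37 °C.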
# Starred values were filed as active, the others as inactive; ? = inconclusive; nt = not tested or not shown; [ ] = another dose, or the depositor's remark. Calls follow the shape of the dose curve; as a rule, active = well fitted curve in the direction sought with a large enough effect; inconclusive = small, poorly fitted or top-dose-only effect, or another doubt; inactive = no such curve, though single readings can be large; an effect the other way counts as inactive or inconclusive. Potency is read from the fitted curve at half-maximal effect.
SMILES,FLuc counter,SMN2 splice up,Rab9 promoter act,NPC1 prom act,ELG1 genotox
CC(C)(C)c1nc(SCC(=O)Nc2nc3c(s2)CCCC3)c2ccccc2n1,2%,3.2µM*,17%,-3%,-6%
Oc1ccc(Nc2nc(-c3ccc(Cl)cc3)cs2)cc1,nt,6%,nt,nt,nt
Cc1cccc(C(=O)Nc2ccc(C(=O)/C=C/c3cccnc3)cc2)c1,-7%,26%,17%,13%,?
Cn1cc(CNC(=O)c2cc(-c3ccccc3)nc3ccc(Br)cc23)cn1,5.4µM*,19%,2%,0%,-2%
CC(C)Cc1csc(NC(=O)c2ccccc2Cl)c1C(=O)O,?,-3%,-2%,-1%,-7%
CC1(C)O[C@H]2[C@@H](O1)[C@@H](On1nnc3ccc(Cl)cc31)O[C@@H]2[C@@H]1COC(C)(C)O1,nt,-9%[9.22 µM],nt,nt,nt
COc1c(C)cccc1C(=O)Nc1cccc2ccc(C)nc12,-19%,-24%,nt,nt,nt
Cc1nc2sc(-c3ccccc3)cc2c(=O)[nH]1,1.3µM*,13µM*,0.5µM*,0.63µM*,0.58µM*
COc1ccc2oc(C(=O)Nc3ccc(C)cn3)c(C)c2c1,1.9µM*,nt,3.2µM*,2.5µM*,5.8µM*
COc1ccc(/C=C/C2=C[C@]3(C)C[C@]2(C)[C@H](c2ccc(OC)cc2)CC3=O)cc1,nt,9%,nt,nt,nt
O=C(N/N=C/C1CCCCC1)c1cc(Cl)ccc1O,12µM*,-11%,-7%,-4%,3%
CC(C)n1cc(/C=N/Nc2ccc(Cl)c(C(=O)O)c2)c2ccccc21,13µM*,nt,1.6µM*,1.8µM*,8.2µM*
CC(=O)Nc1cccc(-c2nc3ccccc3[nH]2)c1,?,-34%,23%,6%,4%
CC(NC(=O)COC(=O)C1CCN(c2ccc(C(F)(F)F)cn2)CC1)c1ccc(F)cc1 (stereo not drawn),-14%,nt,2%,-4%,0%
Cc1ccc(O)c(-c2cc(-c3ccc(F)cc3)no2)c1,0.95µM*,nt,-33%,-33%,2.1µM*
N/C(=N\OC(=O)c1ccc2c(c1)OCO2)c1cccc([N+](=O)[O-])c1,0.43µM*,-9%,?,7%,?
COc1cc(NC(=O)c2ccccc2Cl)c(OC)cc1NC(=O)CN1CCCCC1,-7%,nt,-1%,-1%,0%
C/C=C/c1ccc(OCC(=O)OCc2csc(Nc3ccc(C)cc3)n2)c(OC)c1,12µM*,11µM*,?,?,13%
O=C1C(C=NCCCN2CCOCC2)=C(O)c2ccccc21,?,-9%,4%,-5%,15%
COc1ccc(NC(=O)CCNC(=O)c2ccccc2Cl)cc1OC,-4%,nt,5%,1%,4%
CCN(CC)c1ccc(C2Nc3cccc4cccc(c34)N2)c(O)c1,17µM*,0%,?,?,10%
Cc1ccc(NC(=O)N2CCCC(c3ccccc3)C2)cc1 (stereo not drawn),12µM*,nt,23%,2%,2%
O=C(CN(Cc1ccco1)C(=O)CNS(=O)(=O)c1ccc(F)cc1)NCc1ccccc1,1%,nt,-1%,4%,-4%
Nc1c(C(=O)Nc2ccc3c(c2)OCCO3)nnn1Cc1ccc(Cl)cc1,?,nt,0.89µM*,2.2µM*,?
CC(C)N(Cc1ccccc1)C(=O)c1cc2ccc3cccnc3c2[nH]1,19µM*,nt,nt,nt,nt
SMILES,FLuc counter,SMN2 splice up,Rab9 promoter act,NPC1 prom act,ELG1 genotox
O=C(N/N=C\C=C\c1ccc2c(c1)OCO2)c1ccc(F)cc1,?,-13%,2%,9%,-4%
COC(=O)c1sccc1S(=O)(=O)N(CC(=O)NCc1ccccc1)c1ccc(C)cc1,4%,nt,nt,nt,nt
N#Cc1ccc(OC(=O)c2ccc(N=C(N)N)cc2)cc1,nt,12%[9.22 µM],nt,nt,nt
O=C(Nc1nc2cc3c(cc2s1)OCCO3)C1=COCCO1,0.054µM*,nt,-24%,-23%,?
Cc1cccc(NS(=O)(=O)c2nnc(NC(=O)CC(C)C)s2)c1,1%,nt,0%,0%,-2%
O=C(NNC(=O)c1ccccc1OCc1ccccc1)c1ccccc1F,21µM*,nt,29%,?,23%
O=C(Nc1ccc(N2CCOCC2)cc1)c1cc2c(s1)CCCC2,?,-12%,2%,10%,11%
Cc1cc(=O)[nH]c(SCC(=O)Nc2nnc(CC(C)C)s2)n1,3%,-19%,-1%,0%,-1%
CCCCC(=O)Nc1cccc(-c2nnc(-c3ccccc3)o2)c1,?,?,19%,8%,-2%
CNS(=O)(=O)c1ccc2nc(NC(=O)c3ccc(N4C(=O)CCC4=O)cc3)sc2c1,?,22%,10%,0%,-1%
Cc1ccnc(NS(=O)(=O)c2ccc(NC(=O)/C=C/c3cccs3)cc2)n1,?,25%,1%,-6%,2%
Fc1ccc(Nc2ncnc3c2nc2n3CCCCC2)c(F)c1,21µM*,nt,nt,nt,nt
CCOC(=O)C1C(=O)C=C(c2ccc(C)cc2)CC1c1ccco1 (stereo not drawn),12µM*,-3%,18%,2%,0%
O=C(O)COn1c(-c2ccccc2)nc2ccc([N+](=O)[O-])cc21,15µM*,29%,?,26%,18%
O=C(c1cc(-c2cccnc2)nc2ccc(Br)cc12)N1CCN(c2ncccn2)CC1,21µM*,-16%,3%,-1%,-10%
Cc1ccc(C(=O)Nc2nc(COc3ccccc3)cs2)s1,17µM*,-28%,nt,nt,nt
C=CCn1c(SCC(=O)Nc2cccnc2Cl)nnc1-c1ccc(C(C)(C)C)cc1,21µM*,nt,3%,-2%,-3%
O=C(Nc1ccc2c(c1)OCO2)c1ccccc1,9.5µM*,nt,1.1µM*,1.8µM*,?
CC(C)C(NC(=O)C1CCCCC1)C(=O)Nc1ccc2c(c1)OCCO2 (stereo not drawn),6µM*,36%,2µM*,1.1µM*,?
COCc1cc(=O)n2[nH]c(-c3ccccc3)cc2n1,19µM*,11%,22%,16%,?
OCC[C@H]1C[C@H](O)[C@@H](O)[C@@]2(CCCc3ccccc3O2)O1,0%,nt,-4%,-1%,3%
CN(c1ccccc1C(=O)Nc1cccc([N+](=O)[O-])c1)S(C)(=O)=O,1%,3%,3%,-1%,0%
COc1cccc(/C=C/C(=O)Nc2cccc(C(C)=O)c2)c1OC,3µM*,18µM*,2.8µM*,3.2µM*,2%
Cc1ccc(Cc2nc3ccccc3nc2SCC(=O)N2CCc3ccccc32)cc1,1%,nt,nt,nt,nt
COCC(C)Nc1ncnc2c1cnn2-c1ccc(C)c(C)c1 (stereo not drawn),6.7µM*,nt,nt,nt,nt
SMILES,FLuc counter,SMN2 splice up,Rab9 promoter act,NPC1 prom act,ELG1 genotox
O=C(CCCCCNC(=O)N1CCn2c1nc1ccccc12)NCc1ccc(F)cc1,?,nt,3%,0%,-1%
CC(C)(C)c1ccc(/C=C/C(=O)Nc2ccncc2)cc1,4.8µM*,-13%,1%,0%,16%
O=C(CN1C(=O)NC2(CCCCCC2)C1=O)c1ccc(F)cc1,-3%,nt,1%,0%,16%
CCC(=O)N1CCN(c2nc(-c3ccccc3)c3c(c2C#N)CCCC3)CC1,1%,-23%,-4%,-4%,-12%
Cc1nn(-c2ccc(C(=O)O)cc2)c(N)c1-c1ccccc1,3µM*,11µM*,?,?,?
CC(C)=CCN1CCN(Cc2ccc(Sc3nncn3C)o2)CC1CCO (stereo not drawn),1%,nt,-2%,-3%,0%
